Rv3671c inh: Rv3671c serine protease inhibitors, primary screen, biochemical, fluorescence polarization, M. tuberculosis H37Rv; P9WHR9; inhibition, % at 5.96 µM; 320,000 tested, 0.048% active; AID 2606, 2010; in the data active = inhibition above about 38%;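 note: extracellular domain of Rv3671c used as enzyme; 0% = enzyme with DMSO and 100% = no enzyme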
Target sequence (P9WHR9 whole entry, looked up, the tested form may be a part): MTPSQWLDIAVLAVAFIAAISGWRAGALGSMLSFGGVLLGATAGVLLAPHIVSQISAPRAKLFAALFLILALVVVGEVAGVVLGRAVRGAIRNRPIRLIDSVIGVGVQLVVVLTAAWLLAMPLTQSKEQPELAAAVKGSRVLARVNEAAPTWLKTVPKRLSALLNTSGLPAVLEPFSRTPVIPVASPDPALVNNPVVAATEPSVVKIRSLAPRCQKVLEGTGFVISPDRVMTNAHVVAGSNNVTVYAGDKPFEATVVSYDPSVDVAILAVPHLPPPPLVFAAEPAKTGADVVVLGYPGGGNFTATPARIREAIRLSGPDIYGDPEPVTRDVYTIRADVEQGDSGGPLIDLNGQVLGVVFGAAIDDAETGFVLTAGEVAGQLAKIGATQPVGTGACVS
UGM FP inh: M. tuberculosis UGM enzyme inhibitors, primary screen, biochemical, fluorescence polarization, single point; UDP-galactopyranose mutase (Mycobacterium tuberculosis (strain ATCC 25618 / H37Rv)), …; purified UGM, fluorescence polarization probe displacement; inhibition, % at 10 µM; 320,000 tested, 0.06% active; AID 504406, 2011; in the data active = inhibition above about 10%, passing the limit was not always enough
GDH-TPI counter: GDH-TPI coupling enzyme inhibitors, primary screen, artefact control for M. tuberculosis FBA inhibitor project, biochemical, absorbance, full deck | GDH-TPI coupled enzyme counterscreen, NADH absorbance | 360,000 tested, 1.2% active | AID 588335, 2011 | inhibition, % at 4.8 µM; in the data active = inhibition above about 30%;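 note: 0% = DMSO wells and 100% = wells lacking the enzyme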
FBA Mtb inh: Mtb FBA enzyme inhibitors, primary screen, biochemical, fluorescence, strain H37Rv; Fructose-bisphosphate aldolase (Mycobacterium tuberculosis (strain ATCC 25618 / H37Rv)), …; purified M. tuberculosis FBA, fluorescence read-out; inhibition, % at 1 µM; 360,000 tested, 2.3% active; AID 588726, 2011; in the data active = inhibition above about 27%;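 note: 0% = vehicle and 100% = reference inhibitor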
Mtb bLac sens: beta-lactam sensitization of Mtb H37Rv, H37Rv | M. tuberculosis H37Rv growth with meropenem, percent inhibition | inhibition, % at 25 µM | 330,000 tested, 0.27% active | AID 434955, 2010; call rule not given here;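 note: growth measured after seven days incubation then overnight dye step; 0% = bacteria only wells and 100% = bacteria with antibiotic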
FadD28 FP inh: inhibitors of FadD28 bisubstrate probe binding, primary screen, biochemical, fluorescence polarization, single point; Mycobacterium tuberculosis FadD28 fatty-acid-AMP ligase; inhibition, % at 12.5 µM; 360,000 tested, 0.22% active; AID 588549, 2011; in the data active = inhibition above about 8.5%, passing the limit was not always enough
* hit, by the source's call; ? = inconclusive; . = no result given; + = active, no number. Sampled rows, rich in hits. Any-hit rate of the full collection: about 3.7%.

SMILES	Rv3671c inh	UGM FP inh	GDH-TPI counter	FBA Mtb inh	Mtb bLac sens	FadD28 FP inh
Cc1cnc(C(=O)OCC(=O)N2C(C)CCCC2C)cn1 (configuration not stated)	-6	1	18	0	-7	-2
COc1ccc(/C=C/C(=O)Nc2cccc(S(=O)(=O)NC3=NCCCCC3)c2)c(OC)c1	-28	-3	36*	4	-1	-5
O=C(Nc1ncccc1O)c1ccc(Oc2ccccc2)cc1	-11	3	-7	-5	30	-5
COc1cc2c(cc1OC)-c1cc(Nc3cccc(F)c3)nc(=O)n1CC2	.	.	34*	-2	.	.
COc1ccc(C2/C(=C(/O)c3ccc(C)cc3)C(=O)C(=O)N2c2ccccn2)cc1OC (configuration not stated)	2	3	32*	0	-10	0
Cc1ccccc1Nc1cc(C(=O)NCC2CCCO2)c2ccccc2n1 (configuration not stated)	-2	-2	17	7	-12	-2
Cc1ccc(SCc2c(C(=O)N/N=C/c3ccc(C)o3)nnn2-c2nonc2N)cc1	.	.	39*	2	.	-2
CCN(CC)c1ccc(NC2CC(=O)N(CCc3ccc(OC)cc3)C2=O)cc1 (configuration not stated)	1	-2	-2	2	3	8.7*
O=C1NC(=O)N(c2ccccc2)C(=O)/C1=C\c1ccc2c3c(cccc13)CC2	-16	-1	.	.	8	.
COc1ccc(-c2sc(Nc3cccc4ccccc34)n[n+]2C)c(C)c1C	.	.	0	-1	.	-1
COc1ccc2cc3cc(C(=O)N4CCCC(C)C4)oc3nc2c1 (configuration not stated)	-12	0	18	14	3	0
Cc1ccc(NC(=O)COC(=O)C2CCC2)cc1S(=O)(=O)N1CCOCC1	-1	-1	8	1	-2	-1
CCNC(=O)C1(C)CCCN1Cc1cccc(C(F)(F)F)c1 (configuration not stated)	.	.	1	0	.	-1
Cc1ccc(C2CC(=O)NC(SCC(=O)Nc3nccs3)=C2C#N)cc1 (configuration not stated)	1	4	0	-8	-1	12*
COc1ccc(C2CC(c3ccccc3)=NN2c2ccc(N)cc2)cc1 (configuration not stated)	-5	2	15	0	83	-4
Cc1ccc(-c2ccc(/C=N/NC(N)=S)o2)cc1	1	-1	24	11	96	-3
N#Cc1c(-c2ccccc2)cc(-c2ccc(O)cc2)nc1N	-8	2	23	17	42	-4
Cc1ccc(C)c(S(=O)(=O)Nc2ccccc2C(=O)Nc2cc(C)on2)c1	-1	1	15	135*	8	-3
CC(=O)c1cccc(NC(=O)c2ccc([N+](=O)[O-])o2)c1	-2	1	46*	0	100	1
O=C(O)C1Nc2c(Cl)cc(Cl)cc2C2C=CCC12 (configuration not stated)	3	0	-1	-1	-13	14*
O=c1[nH]c(C(Cl)Cl)nc2sc3c(c12)CCN(Cc1ccccc1)C3	-3	0	2	18	-4	-8
CCOc1ccc(N(CC(=O)NCc2ccccc2Cl)S(=O)(=O)c2c(C)noc2C)cc1	-2	0	9	-2	-8	-2
COc1cc2ccccc2cc1C(=O)N/N=C/c1ccc2c(c1)OCO2	.	-2	42*	4	9	.
COc1ccccc1/C=C/c1nc(C#N)c(N(C)C)o1	-3	3	9	+	2	-2
CSC[C@H](NC(=O)COc1cc2c(c3oc(=O)cc(C)c13)CCC(C)(C)O2)C(=O)O	5	0	7	+	-3	-5
SMILES	Rv3671c inh	UGM FP inh	GDH-TPI counter	FBA Mtb inh	Mtb bLac sens	FadD28 FP inh
O=C(NN=Cc1ccc(N2CCOCC2)s1)c1ccc([N+](=O)[O-])cc1	0	4	26	-6	9	0
COC(=O)c1ccc(COc2ccc(/C=N/Nc3nc(C)cc(=O)[nH]3)cc2)cc1	-2	-3	36*	0	1	-1
COc1cc(/C=C2\SC(=O)N(CCNC(=O)c3c(C)noc3C)C2=O)cc(OC)c1OC	5	3	31*	1	2	-2
Cc1cc(C)nc(NC(=O)c2cnc3sccn3c2=O)n1	4	-2	46*	4	0	-4
COCCn1c(C)cc(/C=C2\NC(=S)N(C)C2=O)c1C	-11	0	36*	-16	8	-1
COc1c(C)cc(C(O)c2ncc(-c3ccccc3C)[nH]2)cc1C (configuration not stated)	.	.	-6	-1	.	-4
CC(C)NC(=O)OCc1c(COC(=O)NC(C)C)c([N+](=O)[O-])n2c1CCC2	.	.	.	-2	.	-4
CC(=O)Nc1ccc2c3c(cccc13)C(=O)N(c1ccccc1)C2=O	-4	-3	12	+	8	-1
CCCC1(C)Nc2ccccc2-c2nc3ccccc3n21 (configuration not stated)	3	3	21	179*	0	-3
CC1(C)OC(C)(C)/C(=C\c2ccc(OCC(N)=O)cc2)C1=O	3	2	35*	-6	-1	-2
CCCCn1c(NS(=O)(=O)c2ccccc2)c(S(=O)(=O)c2ccc(C)cc2)c2nc3ccccc3nc21	-209	0	15	4	-1	?
N#C/C(=C(/O)CSc1n[nH]c(N)n1)c1nc2ccccc2[nH]1	-6	0	32*	4	-3	-2
CCOc1ccc(/C=C2\SC(N3CCCCC3)=NC2=O)cc1	5	0	48*	2	5	-1
N#CC1=C(N)Oc2cc(O)c(Cl)cc2C1c1ccccc1F (configuration not stated)	-4	-8	-4	0	-1	1
CN(C)c1ccc(C(=O)Nc2cccc(S(=O)(=O)NC3=NCCCCC3)c2)cc1	-2	-2	31*	-1	-4	-2
CC(C)CN(C(=O)COC(=O)C12CC3CC(CC(C3)C1)C2)c1c(N)n(Cc2ccccc2)c(=O)[nH]c1=O	4	1	7	-1	-1	-4
O=C(NCC1CC1)C1Cc2c(-c3cccc(F)c3)ccnc2O1 (configuration not stated)	.	.	10	2	.	-2
CSc1c(C#N)c(N)nc2sc(C(=O)c3ccccc3)c(N)c12	4	2	46*	-2	56	-2
COc1ccccc1NC(=O)c1c(NC(=O)CCC(=O)O)sc2c1CCCCC2	9	0	31*	10	-4	-1
Nc1ccn([C@@H]2O[C@H](C(=O)N(CCC3=CCCCC3)CC3CC3)[C@@H](O)[C@H]2O)c(=O)n1	.	.	.	-1	.	-3
COc1cc(/C=N/NC(=O)C2C3CCCCC32C)cc(Br)c1O (configuration not stated)	4	3	51*	14	14	-1
